Compounds with a hit are over-represented: about 3.6% of the library has one in this group of screens.
MITF act: increases MITF-driven TRPM1 promoter luciferase signal | SK-MEL-5 TRPM1-promoter luciferase, 24 h; % of positive control, neutral wells = 0 | 300,000 compounds, 0.75% hits | activation, % at 12.5 µM;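 active = mean activation of at least 80% with every replicate also reaching 80%; inconclusive = mean reaches 80% but some replicate falls short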
APOBEC3G inh: APOBEC3G (human) deaminase inhibition; inhibition, % at 20 µM; recombinant A3G, ssDNA deamination FAM/TAMRA fluorescence; Q9HC16; 330,000 compounds, 0.28% hits;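 active = inhibition of at least 40% at 20 µM, with no more than 30% in the related APOBEC3A deaminase screen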
Target sequence (Q9HC16 whole entry, looked up): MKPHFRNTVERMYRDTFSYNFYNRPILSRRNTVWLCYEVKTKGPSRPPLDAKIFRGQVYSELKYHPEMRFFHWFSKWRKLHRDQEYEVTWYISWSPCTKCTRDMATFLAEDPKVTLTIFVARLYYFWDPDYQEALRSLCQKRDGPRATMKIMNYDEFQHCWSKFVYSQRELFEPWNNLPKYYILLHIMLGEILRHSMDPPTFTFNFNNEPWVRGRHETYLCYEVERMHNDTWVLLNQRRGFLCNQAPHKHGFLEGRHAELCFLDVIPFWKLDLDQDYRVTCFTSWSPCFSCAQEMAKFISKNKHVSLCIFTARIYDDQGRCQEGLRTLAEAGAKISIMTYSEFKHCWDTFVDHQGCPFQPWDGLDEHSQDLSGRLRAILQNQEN
Wnt act: activators of Wnt/beta-catenin signaling; Wnt/beta-catenin reporter cell assay, activator, plate reader; activation, % at 9.35 µM; 300,000 compounds, 1.2% hits; AID 743398; in the data active = activation above about 30%, passing the limit was not always enough; inconclusive = no clear call, values can overlap the other calls
esBAF inh: SWI/SNF esBAF complex inhibition | mouse ES cells, Bmi1-luciferase knock-in reporter, 24 h; 100% = twice the neutral-well signal | reporter increase, % at 12.5 µM | 350,000 compounds, 2% hits | AID 602393; in the data active = activation above about 40%; inconclusive = no clear call, values can overlap the other calls;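 also: a rise in the Bmi1 reporter signal indicates esBAF inhibition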
APOBEC3A inh: blocks human APOBEC3A ssDNA deamination | inhibition, % at 20 µM | recombinant A3A, FAM/TAMRA ssDNA deamination fluorescence | AID 493011 | P31941 | 330,000 compounds, 0.41% hits;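 active = at least 40% inhibition at 20 µM here, with at most 30% in a related deaminase screen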
PHOSPHO1 block: PHOSPHO1 (human) inhibition; Q8TCT1; inhibition, % at 13.3 µM; 290,000 compounds, 1.1% hits; recombinant PHOSPHO1, absorbance phosphatase assay; in the data active = inhibition above about 60%
Target sequence (Q8TCT1 whole entry, looked up): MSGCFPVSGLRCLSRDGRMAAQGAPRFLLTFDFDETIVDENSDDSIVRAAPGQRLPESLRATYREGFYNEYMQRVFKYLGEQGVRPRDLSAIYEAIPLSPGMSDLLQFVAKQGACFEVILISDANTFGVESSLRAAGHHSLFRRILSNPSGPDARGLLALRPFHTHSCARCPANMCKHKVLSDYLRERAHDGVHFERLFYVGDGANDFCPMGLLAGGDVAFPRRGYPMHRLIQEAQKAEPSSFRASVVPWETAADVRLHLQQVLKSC
esBAF Ring1 qPCR: de-represses Ring1 in mouse ESCs, confirming esBAF inhibition; AID 743176; 550 tested, under 10 active; mouse ESC E14, Ring1 mRNA RT-qPCR fold change; shares compounds with esBAF inh; fold change at 33 µM;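 active = Ring1 gene expression raised more than 2-fold over untreated cells in both replicates at either tested dose; inconclusive = only one replicate above 2-fold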;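 also: Ring1 transcript normalised to actin housekeeping signal by TaqMan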
Fgf4 repress: confirmation of esBAF inhibitors: Fgf4 repression in mouse ESCs | shares compounds with esBAF inh | mouse ESC E14, Fgf4 mRNA qPCR fold change; active compounds read low | Fgf4 expression fold change at 33 µM | 550 compounds, 4% hits | AID 743177;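 active = Fgf4 expression under 0.8 fold of control in both repeat measurements at one or both tested doses; inconclusive = under 0.8 fold in just a single repeat measurement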;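 also: Fgf4 transcript normalised to actin in duplex TaqMan qPCR; cells exposed to compound for 24 h before lysis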
esBAF Bmi1 qPCR: esBAF inhibition confirmed by Bmi1 de-repression; fold change at 33 µM; 550 tested, under 10 active; shares compounds with esBAF inh; mouse ESE14 ES cells, Bmi1 mRNA qPCR fold; active compounds read high;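 active = Bmi1 expression fold change above 6 at either tested concentration, seen in replicate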;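 also: higher fold means more Bmi1 de-repression and stronger esBAF inhibition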
A549 cytotox: A549 cell cytotoxicity; cell viability change % (negative = cytotoxic), % at 25 µM, hits read low; shares compounds with esBAF inh; plate reader; 550 tested, under 10 active; call rule not given here
HepG2 cytotox SP: HepG2 cell cytotoxicity at single point. plate reader; active compounds read low. shares compounds with esBAF inh. 550 compounds, 4% hits. activity change, negative = inhibition, % at 25 µM; in the data active = activity change below about -50%
HEK293 cytotox SP: HEK293 cell cytotoxicity at single point | shares compounds with esBAF inh | AID 743190 | activity change, negative = inhibition, % at 25 µM, hits read low | 550 compounds, 3% hits | plate reader; in the data active = activity change below about -38%, passing the limit was not always enough
Each line names hits and unclear results; the compound was inactive in the other large screens (follow-up assays come after a bar, where shown).

COC(=O)[C@]12C[C@H](CC(=O)N3CCCC3)C(=O)N(CCC3=CCCCC3)C1=C[C@H](C(C)(C)C)O[C@@H]2C	none (no result: MITF act, APOBEC3G inh, esBAF inh, APOBEC3A inh, PHOSPHO1 block)
CCc1ccccc1NC(=O)c1cc(-c2cccc(O)c2)on1	esBAF inh 78.6 (no result: MITF act) | esBAF Ring1 qPCR inactive | Fgf4 repress inconclusive | esBAF Bmi1 qPCR inactive | A549 cytotox inactive | HepG2 cytotox SP inactive | HEK293 cytotox SP inactive
Cc1sc2c(c1C)CN(C(C)(C)C)CN2C(=O)c1ccccc1	esBAF inh 65.6 (no result: Wnt act) | esBAF Ring1 qPCR inactive | Fgf4 repress inactive | esBAF Bmi1 qPCR inactive | A549 cytotox inactive | HepG2 cytotox SP inactive | HEK293 cytotox SP inactive
Cc1ccc(NC(=O)C2CCCN(c3ncccn3)C2)cc1C (stereo not drawn)	esBAF inh 55.1 | esBAF Ring1 qPCR inactive | Fgf4 repress inactive | esBAF Bmi1 qPCR inactive | A549 cytotox inactive | HepG2 cytotox SP inactive | HEK293 cytotox SP inactive
O=C(Nc1nnc(C(F)(F)F)s1)c1cccnc1	none (no result: Wnt act)
COC(=O)c1c(-c2ccc(SC)cc2)sc2ccc(OC)cc12	Wnt act 57.8, esBAF inh 98.6 (no result: PHOSPHO1 block) | esBAF Ring1 qPCR inactive | Fgf4 repress inactive | esBAF Bmi1 qPCR inactive | A549 cytotox inactive | HepG2 cytotox SP inactive | HEK293 cytotox SP inactive
Clc1ccc(COn2c(-c3ccc(Cl)cc3)nc3ccccc32)cc1	none
Cc1ccn2c(CC(C)(C)C)c(-c3ccc(F)cc3)nc2c1	Wnt act 55.3, esBAF inh 65.1 (no result: MITF act, APOBEC3G inh, APOBEC3A inh, PHOSPHO1 block) | esBAF Ring1 qPCR inactive | Fgf4 repress inactive | esBAF Bmi1 qPCR inactive | A549 cytotox inactive | HepG2 cytotox SP inactive | HEK293 cytotox SP inactive
O=C(Nc1ccccc1)c1cc(C2CCCN(C(=O)c3ccccc3)C2)on1 (stereo not drawn)	esBAF inh 57.4 (no result: MITF act, APOBEC3G inh, APOBEC3A inh, PHOSPHO1 block) | esBAF Ring1 qPCR inactive | Fgf4 repress inactive | esBAF Bmi1 qPCR inactive | A549 cytotox inactive | HepG2 cytotox SP inactive | HEK293 cytotox SP inactive
CCCNC(=O)C[C@@H]1CC[C@@H]2[C@@H](COc3ccc(NC(=O)c4cc(F)cc(F)c4)cc3C(=O)N2C)O1	none (no result: MITF act, APOBEC3G inh, Wnt act, APOBEC3A inh, PHOSPHO1 block)
COC(=O)N1CCCC(c2cc(C(=O)Nc3ccccc3Cl)no2)C1 (stereo not drawn)	esBAF inh 73.1 (no result: MITF act, APOBEC3G inh, APOBEC3A inh, PHOSPHO1 block) | esBAF Ring1 qPCR inactive | Fgf4 repress inactive | esBAF Bmi1 qPCR inactive | A549 cytotox inactive | HepG2 cytotox SP inactive | HEK293 cytotox SP inactive
O=C(c1ccncc1)N1N=C(c2ccc(Cl)cc2)CC1c1ccccc1O (stereo not drawn)	esBAF inh 80.3 | esBAF Ring1 qPCR inactive | Fgf4 repress inactive | esBAF Bmi1 qPCR inactive | A549 cytotox inactive | HepG2 cytotox SP inactive | HEK293 cytotox SP inactive
CC(C)Oc1ccc(C(=O)NC2=NCCS2)cc1	none (no result: esBAF inh)
Nc1nc(SCc2ccccc2)cc(SCc2ccccc2)n1	Wnt act 39.0, esBAF inh 65.2 (no result: APOBEC3G inh, APOBEC3A inh, PHOSPHO1 block) | esBAF Ring1 qPCR inactive | Fgf4 repress inactive | esBAF Bmi1 qPCR inactive | A549 cytotox inactive | HepG2 cytotox SP inactive | HEK293 cytotox SP inactive
CO[C@H]1CN(C)C(=O)c2cc(NC(=O)Nc3cccc(F)c3)ccc2OC[C@H](C)NC[C@H]1C	none (no result: MITF act, APOBEC3G inh, Wnt act, APOBEC3A inh, PHOSPHO1 block)
CC(C)c1ccc(CNc2ncc(Br)cn2)cc1	MITF act 95.6, esBAF inh 72.9 | esBAF Ring1 qPCR inactive | Fgf4 repress inactive | esBAF Bmi1 qPCR inactive | A549 cytotox inactive | HepG2 cytotox SP -63.0 | HEK293 cytotox SP inactive
CC=Cc1ccc2n(c1=O)C[C@H]1[C@H](CO)[C@@H](C(=O)N[C@H](C)c3ccccc3)[C@@H]2N1Cc1cncnc1 (mixture of isomers)	none (no result: MITF act, APOBEC3G inh, Wnt act, APOBEC3A inh, PHOSPHO1 block)
O=C(Nc1ccc2oc(-c3ccccc3)nc2c1)c1cccs1	esBAF inh 77.6 (no result: Wnt act) | esBAF Ring1 qPCR inactive | Fgf4 repress inconclusive | esBAF Bmi1 qPCR inactive | A549 cytotox inactive | HepG2 cytotox SP inactive | HEK293 cytotox SP inactive
O=C1/C(=C/c2cccnc2)SC(=S)N1CC1CCCO1 (stereo not drawn)	none (no result: esBAF inh)
COc1ccc(-c2csc(Nc3cc(C)ccn3)n2)cc1C	esBAF inh 46.4 | esBAF Ring1 qPCR inactive | Fgf4 repress inconclusive | esBAF Bmi1 qPCR inactive | A549 cytotox inactive | HepG2 cytotox SP inactive | HEK293 cytotox SP inactive
CCN(CC)C(=O)c1cc2c(=O)n3cccc(C)c3nc2s1	none
Cc1ccc(S(=O)(=O)N(C)C[C@H]2Oc3c(NC(=O)c4ccc(-c5nccs5)cc4)cccc3C(=O)N([C@@H](C)CO)C[C@@H]2C)cc1	none (no result: MITF act, APOBEC3G inh, Wnt act, APOBEC3A inh, PHOSPHO1 block)
C[C@@H]1CCCCO[C@H](CN(C)C(=O)c2ccncc2)[C@H](C)CN([C@H](C)CO)C(=O)c2cc(NS(=O)(=O)c3cccs3)ccc2O1	none (no result: MITF act, APOBEC3G inh, Wnt act, APOBEC3A inh, PHOSPHO1 block)
CC1(C)Cc2c(c(N3CCCC3)nc3sc(C(=O)Nc4ccccc4)c(N)c23)CO1	esBAF inh 59.3 | esBAF Ring1 qPCR inactive | Fgf4 repress inactive | esBAF Bmi1 qPCR inactive | A549 cytotox inactive | HepG2 cytotox SP inactive | HEK293 cytotox SP inactive
CC1(C)CNC(=O)c2sc(NC(=O)c3ccccc3)nc2C1	MITF act 90.7, esBAF inh 84.3 | esBAF Ring1 qPCR inactive | Fgf4 repress inactive | esBAF Bmi1 qPCR inactive | A549 cytotox inactive | HepG2 cytotox SP inactive | HEK293 cytotox SP inactive
CO[C@@H]1CN(C)C(=O)c2cc(NC(=O)Nc3ccccc3F)ccc2OC[C@H](C)N(CC2CC2)C[C@@H]1C	none (no result: MITF act, APOBEC3G inh, Wnt act, APOBEC3A inh, PHOSPHO1 block)
COc1ccc(NC(=O)Nc2ccc3c(c2)CC(=O)N([C@H](C)CO)C[C@@H](C)[C@@H](CN(C)C(=O)NC2CCCCC2)O3)cc1	none (no result: MITF act, APOBEC3G inh, Wnt act, APOBEC3A inh, PHOSPHO1 block)
Cc1sc(NC(=O)c2cccs2)nc1-c1ccccc1	Wnt act 47.3, esBAF inh 63.6 (no result: MITF act) | esBAF Ring1 qPCR 2.45 | Fgf4 repress inactive | esBAF Bmi1 qPCR inactive | A549 cytotox inactive | HepG2 cytotox SP inactive | HEK293 cytotox SP inactive
O=C(NC1CCCC1)c1cc(-c2ccc(Cl)c(Cl)c2)on1	MITF act 106.7, esBAF inh 64.3 | esBAF Ring1 qPCR inactive | Fgf4 repress inactive | esBAF Bmi1 qPCR inactive | A549 cytotox inactive | HepG2 cytotox SP inactive | HEK293 cytotox SP inactive
Cc1c(Cl)cccc1NC(=O)c1cc(C2CC2)on1	esBAF inh 66.5 | esBAF Ring1 qPCR inactive | Fgf4 repress inactive | esBAF Bmi1 qPCR inactive | A549 cytotox inactive | HepG2 cytotox SP inactive | HEK293 cytotox SP inactive
C[C@@H]1CN([C@H](C)CO)C(=O)c2cccc(NC(=O)c3nc4ccccc4s3)c2O[C@@H]1CN(C)C(=O)Nc1ccc2c(c1)OCO2	none (no result: MITF act, APOBEC3G inh, Wnt act, APOBEC3A inh, PHOSPHO1 block)
C[C@@H]1CN([C@H](C)CO)C(=O)c2cccc(N(C)C)c2O[C@@H]1CN(C)Cc1ccc(C(=O)O)cc1	none (no result: MITF act, APOBEC3G inh, Wnt act, APOBEC3A inh, PHOSPHO1 block)

Screens from PubChem.
